Our source for the cell number and H1.0 immunofluorescence intensity values is the supplement of paper PMC7156485.

Conditions in all cases: concentration: 10 µM; 24 h
For test [1], the system named is HCC1569. Description: cell number relative to DMSO (% of DMSO); higher = more cells (less growth inhibition / toxicity). An outline of the steps:
(§1)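 Cells were seeded at 800 per well in 384-well plates with RPMI containing 10% FBS; both HCC1569 and TDF lines were used. Compounds were added at 10 µM for 24 h at 37 °C, in triplicate, before fixation in 3.7% formaldehyde and staining with a rabbit anti-H1.0 antibody, an AlexaFluor 647 secondary and DAPI. H1.0 nuclear intensity or cell number is reported as percent of the plate control using the median of replicates, and HCC1569 values were smoothed for positional effects.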

Test [2] relates to TDF. The description is as above. The method, boiled down:
as §1

In test [3] the test system is TDF. Description: H1.0 immunofluorescence intensity relative to DMSO (% of DMSO); higher = stronger H1.0 induction, active = 120 or more. An outline of the steps: as §1
Test [4] concerns HCC1569. In words: H1.0 immunofluorescence intensity relative to DMSO (% of DMSO); higher = stronger H1.0 induction, active = 140 or more. The method, boiled down:
as §1

± gives the standard deviation of the averaged measurements.
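Throughout, for H1.0 immunofluorescence intensity relative to DMSO: TDF is a line of transformed human dermal fibroblasts of mesenchymal origin.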
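Throughout, for cell number relative to DMSO: TDF denotes transformed human dermal fibroblasts of mesenchymal origin.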

On to `CCOC(=O)c1c2c3c(cccc3[nH]c1=O)C(=O)c1ccccc1-2`, for which the results for the cell number in test [1] and in test [2] were 99.7 and 108, respectively. Also, the H1.0 immunofluorescence intensity was 94.2 (inactive) in test [3] and 99.9 (inactive) in test [4].
Taken in the same sequence, the figures for `CCCCCC(O)C=CC=CCCCCCCCC(=O)O` (racemic) were 102, 107, 95.9 (inactive) and 101 (inactive).
With `CS(=O)(=O)c1ccc(-c2cc(Br)sc2-c2ccc(F)cc2)cc1`, the cell number in test [1] was found to be 99.9; in test [2], 100. Moreover, the H1.0 immunofluorescence intensity in test [3] is 96.8 (inactive); in test [4] it was 95.6 (inactive).
On the same counts, the results for `CCCCCCCCC=CCCCCCCCCCCCCC(=O)O` [14(E)-Tricosenoic acid] are 98.3, 98.1, 93.3 (inactive) and 104 (inactive).
On the same counts, the results for `CC(C=CC1=C(C)CCCC1(C)C)=CC=CC(C)=CC(=O)O` [Retinoic Acid] are 98.1 ± 2.9, 109 ± 5.1, 90.8 (inactive) and 121 (inactive).
On to `Cl.Cl.O=C(O)COCCN1CCN(C(c2ccccc2)c2ccc(Cl)cc2)CC1` (stereo not given) [Cetirizine 2HCl], for which the results for the cell number in test [1] and in test [2] were 98.9 and 102, respectively. In addition, the H1.0 immunofluorescence intensity is 94.3 (inactive) in test [3] and 104 (inactive) in test [4].
On the same counts, the results for `CCCCCCCCCCCCCCSCC(=O)O` [Tetradecylthioacetic acid] are 104, 107, 85.8 (inactive) and 102 (inactive).
Taken in the same sequence, the figures for `Nc1c(Br)cc(Br)cc1CNC1CCC(O)CC1` (stereo not given) [Ambroxol] were 104 ± 5.2, 109 ± 5.6, 100 (inactive) and 103 (inactive).
On the same counts, the results for `CC(N)(Cc1ccc(O)cc1)C(=O)O` (racemic) [DL-alpha-Methyl-p-tyrosine] are 103, 117, 114 (inactive) and 106 (inactive).
Consider `O=C(Cc1ccc(Cl)c(Cl)c1)OCCN1CCCC1.O=C(O)C(=O)O` [AC 915 oxalate], for which the cell number in test [1] amounted to 101; in test [2] it was 105. Also, the H1.0 immunofluorescence intensity in test [3] was 92.1 (inactive); in test [4], 99 (inactive).
On the same counts, the results for `Cn1cc(C=C2C(=O)Nc3ccc(S(N)(=O)=O)cc32)c2ccccc21` [Syk Inhibitor] are 84.1, 95.3, 82.7 (inactive) and 132 (inactive).
On the same counts, the results for `CC[N+](CC)(CC)CCOc1ccc(C=Cc2ccccc2)cc1.[I-]` are 99.7, 72.2, 104 (inactive) and 111 (inactive).
Taken in the same sequence, the figures for `Cn1ccnc1` [1-Methylimidazole] were 103, 105, 97.4 (inactive) and 98.9 (inactive).
In the case of `CCC(=O)OC(OP(=O)(CCCCc1ccccc1)CC(=O)N1CC(C2CCCCC2)CC1C(=O)O)C(C)C` (stereo not given) [Fosinopril], the cell number in test [1] was 99.8; in test [2] it was 86. Moreover, the H1.0 immunofluorescence intensity in test [3] is 96 (inactive); in test [4], 101 (inactive).
Taken in the same sequence, the figures for `CCCCCCCCCCCC=CCC=CCCCC(=O)O` [5(Z), 8(Z)-Eicosadienoic acid] were 101, 96.9, 99.9 (inactive) and 99.3 (inactive).
On the same counts, the results for `COc1cc2nccc(Oc3ccc(NC(=O)Nc4cc(C)on4)c(Cl)c3)c2cc1OC.O` [VEGFR Tyrosine Kinase Inhibitor IV] are 82.4, 90.7, 94 (inactive) and 121 (inactive).
Taken in the same sequence, the figures for `CCCCNc1cc(C(=O)O)cc(S(N)(=O)=O)c1Oc1ccccc1` [Bumetanide] were 102.7 ± 0.95, 105 ± 2, 96.4 (inactive) and 100 (inactive).
Consider `COC(=O)Nc1nc2ccc(S(=O)c3ccccc3)cc2[nH]1` (stereo not given) [Oxfendazole], for which the values for the cell number in test [1] and in test [2] were 100 and 68.2, respectively. The H1.0 immunofluorescence intensity in test [3] was 108 (inactive); in test [4] it was 124 (inactive).
`Cc1ccc(NC(=O)c2ccc(CN3CCN(C)CC3)cc2)cc1Nc1nc(-c2cccnc2)cs1` [Masatinib(AB1010)]: the cell number in test [1] was 82.7; in test [2] it was 79.9. The figures for the H1.0 immunofluorescence intensity in test [3] and in test [4] were 109 (inactive) and 141 (active), respectively.
As to `CNCCC=C1c2ccccc2CCc2ccccc21.Cl` [Nortriptyline hydrochloride], the values for the cell number in test [1] and in test [2] were 88.9 and 93.9, respectively. Further, the figures for the H1.0 immunofluorescence intensity in test [3] and in test [4] were 109 (inactive) and 117 (inactive), respectively.
